# Counter-ions that a name gives are not always drawn.
# Tested on: Danio rerio larvae (5 dpf)
# Assay: optomotor response to red moving lines, difference vs DMSO (percentage points (treated minus DMSO)); higher = more of the behaviour than the DMSO vehicle control
# Conditions: 10 µM; exposure time: 3 h pre-incubation + 3 h imaging
# Procedure: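 5-dpf wild-type zebrafish larvae were imaged in 96-well plates. They were treated with 190 Tocris FDA-approved drugs at 10 µM (1 µl/ml DMSO) for 3 h before and 3 h during imaging at 28.5 °C, 48 larvae per drug. Automated image analysis gave % time moving and optomotor responses. Values are drug group mean minus DMSO vehicle mean (n=844), in percentage points, for 10 behaviours.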
row,Compound,optomotor response to red moving lines
1,C=CCN1C[C@H](C(=O)N(CCCN(C)C)C(=O)NCC)C[C@@H]2c3cccc4[nH]cc(c34)C[C@H]21 [Cabergoline],-3.05
2,CC(C)C[C@H]1C(=O)N2CCC[C@H]2[C@]2(O)O[C@](NC(=O)[C@@H]3C=C4c5cccc6[nH]c(Br)c(c56)C[C@H]4N(C)C3)(C(C)C)C(=O)N12 [Bromocriptine mesylate],-29
3,CN1C[C@H](C(=O)N[C@]2(C)O[C@@]3(O)[C@@H]4CCCN4C(=O)[C@H](Cc4ccccc4)N3C2=O)C[C@@H]2c3cccc4[nH]cc(c34)C[C@H]21 [Dihydroergotamine mesylate],11.5
4,N[C@@H]1C[C@H]1c1ccccc1 [Tranylcypromine hydrochloride],12.9
5,CC[C@@H](C(N)=O)N1CCCC1=O [Levetiracetam],0.251
6,COc1ccc(C(CN(C)C)C2(O)CCCCC2)cc1 (stereo unspecified) [Venlafaxine hydrochloride],18.8
7,COc1cc2c(cc1OC)C1CC(=O)C(CC(C)C)CN1CC2 (stereo unspecified) [Tetrabenazine],-1.77
8,CC(O)(CS(=O)(=O)c1ccc(F)cc1)C(=O)Nc1ccc(C#N)c(C(F)(F)F)c1 (stereo unspecified) [Bicalutamide],-10.4
9,O=c1[nH]c2ccccc2n1C1CCN(CCCC(c2ccc(F)cc2)c2ccc(F)cc2)CC1 [Pimozide],-0.227
10,CCN(C)C(=O)Oc1cccc([C@H](C)N(C)C)c1 [Rivastigmine tartrate],-8.95
11,C=C1C[C@@H]2[C@H](CC[C@]3(C)C(=O)CC[C@@H]23)[C@@]2(C)C=CC(=O)C=C12 [Exemestane],6.78

# — the supplement of paper PMC9023506
